From PubChem BioAssay
AmpC detergent: blocks E. coli AmpC beta-lactamase in detergent assay; P00811; AmpC hydrolysis of nitrocefin, absorbance 480 nm, 0.01% Triton; Potency, µM (highest dose often 114 µM), for inactives: at the highest dose activity change, negative = inhibition, usual class: inhibitors; 370,000 tested, 0.041% active;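 note: 0% = no-compound wells and -100% = no-enzyme wells; nearly all actives have a fitted effect of over 25% in size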
Target sequence (P00811 whole entry, looked up): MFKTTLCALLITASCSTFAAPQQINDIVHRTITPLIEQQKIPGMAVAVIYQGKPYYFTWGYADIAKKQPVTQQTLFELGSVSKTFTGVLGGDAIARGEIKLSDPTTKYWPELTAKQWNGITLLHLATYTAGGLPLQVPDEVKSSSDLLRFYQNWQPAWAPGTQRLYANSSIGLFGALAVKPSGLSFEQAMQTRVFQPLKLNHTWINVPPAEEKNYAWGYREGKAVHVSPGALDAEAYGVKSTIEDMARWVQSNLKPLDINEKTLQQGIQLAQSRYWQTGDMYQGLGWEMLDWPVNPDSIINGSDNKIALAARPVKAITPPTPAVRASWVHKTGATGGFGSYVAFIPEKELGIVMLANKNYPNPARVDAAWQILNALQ
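AmpC (5.3 nM in the dispensed reagent) in 20 mM phosphate pH 7.0 with 0.01% (detergent screen) or 0.0001% Triton X-100 was preincubated with compounds for 15 min at room temperature. Nitrocefin was then added from an 800 uM solution, and hydrolysis was followed at 480 nm.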
AmpC no deterg: AmpC beta-lactamase inhibition without detergent | AmpC nitrocefin hydrolysis, absorbance 480 nm, 0.0001% Triton | 330,000 tested, 0.52% active | P00811 | Potency, µM (doses to about 57.1 µM), for the others: at the highest dose activity change, negative = inhibition, actives largely listed as inhibitors | AID 485341;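 note: plate controls were no compound for no effect and no enzyme for full effect; nearly all actives have a fitted effect of over 20% in size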
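AmpC (5.3 nM in the dispensed reagent) in 20 mM phosphate pH 7.0 with 0.01% (detergent screen) or 0.0001% Triton X-100 was preincubated with compounds for 15 min at room temperature. Nitrocefin was then added from an 800 uM solution, and hydrolysis was followed at 480 nm.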
Sm TGR inh: inhibitors of Schistosoma mansoni thioredoxin glutathione reductase; Potency, µM (highest dose often 114 µM), for the others: at the top dose activity change, negative = inhibition, actives largely listed as inhibitors; 360,000 tested, 3% active; Q962Y6; purified TGR, DTNB reduction, TNB absorbance 405 nm; note: nearly all actives have a fitted effect of over 60% in size
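Kinetic colorimetric format: TGR-catalysed, NADPH-driven DTNB reduction monitored via TNB absorbance. Enzyme dispensed at 20 nM; compound exposure 15 min at room temperature before reaction start.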
RE007 growth inh: less growth of the S. pombe RE007 Vpr strain | 360,000 tested, 0.21% active | AID 651644 | S. pombe RE007 Vpr strain, BacTiter-Glo ATP luminescence, 24 h | Potency, µM (highest dose often 92.2 µM), for the others: top-dose activity change, negative = less growth, usual class: inhibitors; active = well fitted falling curve with a large enough effect; inconclusive = small, poorly fitted or top-dose-only effect; inactive = no such curve, though single readings can be large or run the other way; note: nearly all actives have a fitted effect of over 50% in size
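Fission yeast RE007 carrying one integrated HIV-1 vpr copy, seeded at OD 0.01 in PMG+AL medium with 23 nL pinned compound. Grown 24 h at 30 degrees; viability read by BacTiter-Glo luminescence after 5 min.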
AMA1-RON2 inh: inhibitors of Plasmodium falciparum AMA1-RON2 interaction; AID 720542; 360,000 tested, 0.2% active; Potency, µM (top dose mostly 58.2 µM), without a hit: top-dose activity change, negative = inhibition, actives largely listed as inhibitors; AlphaScreen AMA1-biotinylated RON2 peptide binding;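 note: 0% = vehicle wells and -100% = peptide control; nearly all actives have a fitted effect of over 45% in size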
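AMA1 (3D7) with his tag at 25 nM final met compounds first, then biotinylated RON2 peptide at 25 nM; detection used donor plus acceptor beads, 10 µg/mL apiece, read by AlphaScreen after 30 min at room temperature.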
Numbers without * were called inactive; ? = inconclusive; . = no result shown; [ ] = another dose, or the depositor's remark. Sampled rows, rich in hits. Any-hit rate of the full collection: about 3.2%. Unless noted, calls come from the whole dose curve; as a rule, active = well fitted curve in the direction sought with a large enough effect; inconclusive = small, poorly fitted or top-dose-only effect, or another doubt; inactive = no such curve, though single readings can be large; an effect the other way counts as inactive or inconclusive. Unless noted, % is set by controls: 0 for no effect and ±100 for the full control effect; potency is the fitted concentration of half-maximal effect.

SMILES	AmpC detergent	AmpC no deterg	Sm TGR inh	RE007 growth inh	AMA1-RON2 inh
O=C(Nc1cccc(F)c1)C1CCN(c2nc3ccccc3nc2C(F)(F)F)CC1	5.9%	.	12.4%	.	.
CCc1ccc(NS(=O)(=O)c2ccc3[nH]cc(C(=O)NC4CCCC4)c(=O)c3c2)cc1	-6.3%	.	-8.7%	.	.
Cc1cc(Nc2ccccc2Cl)n2nc(-c3ccco3)nc2n1	1.4%	.	?	.	.
CCCn1nc(NC(=O)C2CCCO2)c2cc3cc(C)ccc3nc21 (stereo unspecified)	4.6%	44.1%	1.8%	-0.3%	1.12µM*
CCc1nc2ccc(C(=O)Nc3ccc(OC)c(OC)c3)cn2c1N(C)Cc1ccc(N(C)C)cc1	.	.	.	-25.9%	31.6µM*
Cc1c(C(=O)Nc2nc(-c3ccc(F)cc3)ns2)oc2ccc(Br)cc12	17.8%	.	12.4%	.	.
CCN(Cc1ccccc1)C(=O)Cn1c(=O)cc(C)c2c(C)nn(-c3cccc(F)c3)c21	4.4%	.	1.5%	.	.
Cc1cccc(N2C(=O)C(CC(=O)Nc3ccc(F)cc3)N(C3CCCC3)C2=O)c1 (stereo unspecified)	8.2%	.	-3.3%	.	.
CCCCCCNC(=O)N[C@H](Cc1ccc(O)cc1)C(=O)NCCC[C@H]1CN2C(=NC[C@H]2CCC)N1CC1CCC1	8.3%	66.4%	5.01µM*	.	.
COc1ccccc1C1CC(c2cccs2)=Nc2ccccc2S1 (stereo unspecified)	?	-22.2%	-0.2%	-16.2%	?
COc1ccc(-c2oc3ncn4nc(-c5ccccc5OC)nc4c3c2-c2ccc(OC)cc2)cc1	-9.1%	.	-9.6%	.	.
Oc1c(C=NCc2ccccc2)sc2ccccc12	0.6%	-27.2%	4.3%[57.1 µM]	-27.1%	26.4%
CCCCCCCCCCCCCCCC(O)C[N+](C)(C)CCO (stereo unspecified)	.	.	.	35.5µM*	-5.8%
CSc1nc(Nc2ccc(C)cc2C)cc(-c2ccccc2)n1	16.9%	.	3.4%	.	.
CN(C)c1ccc(N2C(=O)CC(Sc3ccccc3C(=O)O)C2=O)cc1 (stereo unspecified)	?	-30.0%	28.2µM*	6.31µM*	-8.5%
Nc1cc(-c2ccco2)no1	-14.5%	-25.8%	28.2µM*	-13.7%	10.5%
CCOc1ccccc1NC(=O)Cn1c(=O)n(Cc2ccc(C(=O)NCCCOC)cc2)c(=O)c2ccccc21	20.6%	.	3.5%	.	.
O=C1c2cccc3c([N+](=O)[O-])ccc(c23)C(=O)N1c1ccccn1	0.2%	-1.4%	20µM*	28.2µM*	-13.3%
Cc1cc(=O)n(Cc2ccccc2)c(O)c1C#N	?	-47.7%	?	5.4%	-6.1%
CCN1C=C(Cc2ccc(F)cc2)C2=C(C1)C(c1ccc(F)cc1)C(C#N)=C(N)O2 (stereo unspecified)	-8.3%	-6.9%	?	-3.4%	-23.3%
CCOC(=O)C1=C(C)OC(N)=C(C#N)C1c1ccc(OC)c(CSc2ccccn2)c1 (stereo unspecified)	-12.0%	-11.6%	25.1µM*	-3.8%	-2.3%
O=C(COc1ccccc1)N(Cc1cccnc1)c1nc2ccc(F)cc2s1	3.8%	.	1.7%	.	.
COc1ccc(OCc2ccc(-c3nc(C#N)c(NCc4ccc(F)cc4)o3)o2)cc1	24.1%	.	1.7%	.	.
Cc1ccc2c(CN3CCCCC3C)cc(=O)oc2c1 (stereo unspecified)	2.9%	-22.3%	1.8%	18.3%	-2.9%
COCCN1CCn2c(nc3cc(NC(=O)c4ccc(OC)cc4)ccc32)C1	5.9%	30.7%	15.8µM*	0.1%	28.5%
SMILES	AmpC detergent	AmpC no deterg	Sm TGR inh	RE007 growth inh	AMA1-RON2 inh
CC1CC(C)CN(c2oc(-c3ccccc3F)nc2C#N)C1 (stereo unspecified)	-12.1%	-19.1%	7.5%	11.1%	-28.9%
O=C(O)CCCNc1cc(N2CCN(C3CCCCC3)CC2)c2noc3c2c1C(=O)c1ccccc1-3	9.3%	.	-0.4%	.	.
CCCCSCCCNC(=O)CN1C(=O)COc2ccc(S(=O)(=O)N3CCC(C)CC3)cc21	-5.1%	.	-9.4%	.	.
Cc1cc(C(F)(F)F)nn1Cc1ccc(C(=O)NCc2ccco2)o1	-1.4%	64.3%	11.2µM*	5.8%	1.5%
O=CC(Br)P(=O)(N1CCOCC1)N1CCOCC1 (stereo unspecified)	56.2µM*	-49.9%	44.7µM*	21.0%	-2.8%
CC1(C)CC(=O)C(C=NCCN2CCN(C(=O)C34CC5CC(CC(C5)C3)C4)CC2)=C(O)C1	14.8%	138.9%	25.1µM*	4.3%	42.7%
O=[N+]([O-])c1ccc(S(=O)(=O)N2CCn3cccc3C2c2ccccc2F)cc1 (stereo unspecified)	10.4%	.	35.5µM*	.	.
O=C(O)CCc1ccc(-c2cccs2)n1NC(=O)c1ccc(O)cc1	-10.5%	-44.3%	-35.8%	-3.9%	3.7%
CCOc1ccc(CC(=O)C2C(=O)CCCC2=O)cc1OCC	-14.0%	-9.7%	31.6µM*	1.7%	1.8%
NC(Cc1ccc(OC(F)F)cc1)C(=O)O (stereo unspecified)	3.1%	-31.2%	35.5µM*	7.8%	22.7%
COc1ccccc1NC(=O)N1CCN(C(=O)Nc2ccccc2OC)CC1	-11.7%	-15.3%	-6.0%	-11.7%	-7.2%
COc1ccc(C(=O)CCC(=O)Nc2ccc(OC)c(Cl)c2)cc1	2.5%	.	3.4%	.	.
COc1ccccc1OCc1ccc(C(=O)NCc2ccco2)o1	0.2%	0.282µM*	39.8µM*	-11.9%	-0.2%
O=C(NCCc1ccc(F)cc1)C(=O)NCC(c1cccs1)S(=O)(=O)c1cccs1 (stereo unspecified)	0.3%	.	?	.	.
Cc1ccccc1N1C(=O)/C(=C/c2ccco2)C(=O)NC1=S	44.7µM*	7.08µM*	44.7µM*	.	.
CN(C)CCCN(C(=O)CCOc1ccccc1)c1nc2c(F)cccc2s1	-11.0%	-39.4%	0.398µM*	-14.8%	-10.0%
NS(=O)(=O)c1cccc(NS(=O)(=O)c2ccc(/C=C/C(=O)OCC(=O)c3ccccc3)cc2)c1	-13.5%	3.55µM*	12.6%	-18.3%	-0.9%
CCOc1ccc(CC(=N)C2=C(O)CC(C)(C)CC2=O)cc1OCC	-10.4%	-19.2%	-12.9%	24.0%	19.3%
CCCOc1ccc(C2C3=C(CCCC3=O)N(CC(=O)O)C3=C2C(=O)CCC3)cc1OCC	-19.7%	-20.9%	-5.5%	10.5%	-3.3%
CCOc1ccc(N2C(=O)/C(=C/c3ccco3)C(=O)NC2=S)cc1	?	12.6µM*	22.4µM*	0.4%	3.98µM*
COc1ccc(Cl)cc1NC(=O)C(C)n1c(=O)cc(C(F)(F)F)c2c(C)nn(C)c21 (stereo unspecified)	-4.6%	.	-9.4%	.	.
CN(C)C=Nc1nc2ccccc2nc1N1CCCC1	-14.0%	-7.1%[2.29 µM]	39.8µM*	?	-4.3%
COc1cc(C2c3c(oc4ccccc4c3=O)C(=O)N2c2ccccn2)cc(OC)c1OC (stereo unspecified)	0.1%	.	3.8%	.	.
CN(C)c1ccc(CNC(=O)C2(C)Cc3c(-c4cccc(C(F)(F)F)c4)ccnc3O2)cc1 (stereo unspecified)	.	.	.	-12.9%[18.4 µM]	25.1µM*
